Drawing on PubChem BioAssay AID1159614 (National Center for Advancing Translational Sciences (NCATS), 2016), this text covers Potency for 49 compounds.

Out of some 45,000 compounds screened, about 65 (0.1%) were called active. Where a call stands in place of a potency, no number is given. This is one part of a sample in which actives are shown more often than they occur. The call rests on the fitted dose curve; in most records, active means well fitted activation curve with a large enough effect; inconclusive means small, poorly fitted or top-dose-only effect; inactive means no such curve, though single readings can be large or run the other way.

Galactocerebrosidase (Homo sapiens), sequence (P54803 whole entry G286D): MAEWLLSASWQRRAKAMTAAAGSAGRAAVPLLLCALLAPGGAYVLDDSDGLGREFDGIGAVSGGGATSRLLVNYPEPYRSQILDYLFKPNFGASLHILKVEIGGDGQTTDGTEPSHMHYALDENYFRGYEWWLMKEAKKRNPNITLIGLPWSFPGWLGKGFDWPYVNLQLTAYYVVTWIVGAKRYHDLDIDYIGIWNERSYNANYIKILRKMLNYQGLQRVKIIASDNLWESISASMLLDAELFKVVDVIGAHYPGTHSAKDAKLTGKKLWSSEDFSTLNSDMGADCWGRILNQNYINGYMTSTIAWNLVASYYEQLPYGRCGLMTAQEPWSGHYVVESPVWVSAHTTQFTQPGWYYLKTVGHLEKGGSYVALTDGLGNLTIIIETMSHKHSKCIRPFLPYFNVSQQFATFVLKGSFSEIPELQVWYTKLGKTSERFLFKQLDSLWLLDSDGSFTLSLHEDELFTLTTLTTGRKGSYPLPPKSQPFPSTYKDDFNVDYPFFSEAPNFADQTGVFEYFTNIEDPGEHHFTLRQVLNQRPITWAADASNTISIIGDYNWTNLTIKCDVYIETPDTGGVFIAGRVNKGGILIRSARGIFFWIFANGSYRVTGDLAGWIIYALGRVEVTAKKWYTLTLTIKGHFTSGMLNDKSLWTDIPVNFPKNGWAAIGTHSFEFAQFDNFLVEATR

This assay concerns the target Galactocerebrosidase (Homo sapiens) (UniProt P54803). Put plainly: A Novel Cell-Based Assay to Identify Small Molecules for B -Galactocerebrosidase. Further: nearly all actives have a fitted effect of over 65% in size. To be noted: 145M-Twi-hGALC-G270D cells (Twitcher mouse brain line with human GALC G270D), HMU-beta-Gal fluorescence, 48 h; series mostly up to 57.5 µM. The source says:
Lysosomal storage diseases (LSDs) are caused by genetic mutations in genes encoding proteins important for normal lysosomal function. Globoid cell leukodystrophy (GLD), mostly known as Krabbe disease, is a prototype of the neurological LSDs caused by deficiency of beta-galactocerebrosidase (GALC). In brain specimens of GLD patients, psychosine levels are substantially elevated. At elevated concentrations, psychosine becomes cytotoxic to neuronal cells, particularly to oligodendrocytes (OLG), neural cells responsible for myelin formation. Therefore, the biochemical disturbances in GLD are manifested by different degrees of brain demyelination resulting in a broad spectrum of neurological manifestations. Most of the FDA-approved therapies are based on enzyme replacement therapeutic (ERT) agents, which treat non-neurological symptoms of Gaucher disease, Fabry disease, few mucopolysaccharidoses and Pompe disease. Unfortunately, in GLD, a primarily neurological LSD, ERT agents, as large molecular weight molecules unable to cross the blood-brain barrier, which makes this an inefficacious therapeutic approach. In GLD, increasing the residual GALC activity just above the critical threshold (~10% of wild type enzymatic activity), the cytotoxic levels of psychosine will be reduced, avoiding the OLGs apoptosis and the subsequent demyelination process. This will translate in disease stabilization and amelioration of GLD patient symptoms.
A cell-based assay in 1,536-well plate format was developed to implement a quantitative high-throughput screening (qHTS) assay using GLD-disease relevant cells to identify small molecules that produce enhancements of the residual enzymatic activity levels of mutants GALC found and prevalent in GLD patients. Compounds that are active may therefore have some therapeutic application for GLD. After the treatment of live cells for a determined period, using a fluorescent GALC specific substrate, the mutant residual GALC activity is measured. This cell-based qTHS assay was used to screen part of the MLPCN library for small molecule able to increase the mutant GALC enzymatic activity. In this assay, increased fluorescent signal corresponds to enhanced levels of mutant GALC residual enzymatic activity. Activation is the desired outcome for this assay.
NIH Chemical Genomics Center [NCGC]
NIH Molecular Libraries Probe Centers Network [MLPCN]
Assay Submitter (PI): Gustavo Maegawa MD,PhD, University of Florida, Gainesville, FL
2)#Two cell lines were established for the assay: 145M-Twi-hGALC-G270D (brain-derived Twitcher cell line stably expressing human GALC-G270D) and 145M-Twi-hGALC-WT (same 145M-Twi stably expressing human GALC wild type). The Twitcher is the murine C57B/6 model for GLD with naturally occurring homozygous nonsense GALC mutation. The 145M-Twi cell line was established at Maegawa lab (Ribbens J et al 2014).
a.#Media: DMEM/F12 (1:1) with 10% fetal bovine-serum (FBS) with penicillin/streptomycin (PS-1X - 100 I.U./mL of penicillin+100 ug/mL of streptomycin).
b.#The 6-Hexadecanoylamino-4-methylumbelliferyl-b-D-galactoside (HMU-B-gal) substrate was prepared as per Wiederschain et al 1992. Using 20-mL borosilicate tubes, 2.20 mg of HMU-b-Gal was added in each tube to prepare substrate-film with a final air-nitrogen stream evaporation to remove all diluent solvents.
c.#The HMUb-Gal substrate buffer consists of 0.2 M Na2HPO4 (sodium phosphate dibasic)/ 0.1 M Citric Acid with the pH adjusted to 5.2 using HCl. Sodium Azide at 0.02% and Sodium Taurocholate (NaTC) at 1 mg/mL were added to this substrate buffer.
d.#The HMU-b-Gal stopping buffer consist of 0.5 M NaHCO3 (sodium bicarbonate) /0.5 M Na2CO3 (sodium carbonate). […] Triton X-100 at 0.25% was added.
4)#Preparation of HMU-b-Gal substrate tubes
Adding 18.6 mL of the HMUb-Gal substrate buffer to each 20-mL tube (2.20 mg of HMU-b-Gal) will reach a concentration of 0.2 mM. Vortex well the tube until the solution is fully homogenized (clear cloudy solution). […]
Regarding `Cc1ccc(-c2nnc3c4ccccc4c(C)nn23)cc1NC(=O)c1cccc(Br)c1`, the Potency entry is “inactive”.

Consider `Cc1ccccc1OCc1nc2c3cnn(-c4ccccc4F)c3ncn2n1`, for which the Potency result was “inactive”.

Take `O=C(Nc1ccc(OC(F)(F)F)cc1)C1CCCN(S(=O)(=O)c2ccc(Br)s2)C1` (centres undefined): the Potency entry was “inactive”.

Turning to `Nc1ncc(S(=O)(=O)Nc2ccc(OC(F)(F)F)cc2)cn1`, the Potency result was “inactive”.

With `CCOc1ccc(NC(=O)c2cn(C3CCCCC3)c(=O)c3c2c2ccccc2n3C)cc1`, the Potency entry is “inactive”.

For the compound `O=C(CN1C(=O)c2cccnc2Oc2ccc(Cl)cc21)NCCc1ccccc1`, the Potency entry was “inactive”.

For the compound `O=C(CCS(=O)(=O)c1ccc2c(c1)NC(=O)CO2)Nc1cccc(C(F)(F)F)c1`, the Potency result is “inactive”.

Take `CCOc1ccccc1NC(=O)CCS(=O)(=O)c1cccc2nsnc12`: the Potency entry is “inactive”.

Regarding `CCc1cnc2c(c1SCC(=O)c1ccccc1)c(=O)n(C)c(=O)n2C`, the Potency entry is “inactive”.

On to `CCc1ccc2ncc3c(-c4ccc(C)cc4)nn(CC(=O)NCc4ccccc4)c3c2c1`, for which the Potency entry is “inactive”.

Turning to `O=C(Nc1cccc(Cl)c1)c1csnn1`, the Potency entry is “inactive”.

With `COc1cc(C(=O)NCCS(=O)(=O)N2CCN(c3ccccc3)CC2)cc(OC)c1OC`, the Potency entry was “inactive”.

Take `COCCNC(=O)CCCN1C(=O)c2ccccc2Sc2ncccc21`: the Potency result was “inactive”.

Regarding `COc1ccc(CNC(=O)CC2Oc3ccc(C)cc3NC2=O)cc1` (centres undefined), the Potency entry was “inactive”.

For the compound `Cc1ccc(Cn2cc(CCC(=O)NCc3ccc(OC(C)C)cc3)c3ccccc32)cc1`, the Potency entry is “inactive”.

Regarding `COc1ccc(OCC(=O)Nc2cccc(C(=O)OCc3cc(=O)n4nc(C)sc4n3)c2)cc1`, the Potency entry was “inactive”.

In the case of `CCCCOCCOC(=O)c1cccnc1`, the Potency entry is “inactive”.

Regarding `CCOC(=O)c1cc2c(=O)n3ccccc3nc2n(CC2CCCO2)c1=NC(=O)c1ccccc1Br` (centres undefined), the Potency entry is “inactive”.

Turning to `Cc1ccc2c(c1)-c1c(cnn1CC(=O)Nc1ccccc1C#N)CO2`, the Potency result is “inactive”.

For `NC(=O)C1CCN(C(=O)c2cccc(NC(=O)c3nsc4ccccc34)c2)CC1`, the Potency entry was “inactive”.

With `CCOC(=O)c1ccc(-c2ccc(/C=C(\C#N)C(=O)Nc3ccc(C)cc3)o2)cc1`, the Potency entry is “inactive”.

As to `COc1ccc(S(=O)(=O)c2cn(C)c3cc(N4CCCCC4)c(F)cc3c2=O)cc1`, the Potency entry was “inactive”.

For `Cc1ccc2cccc(NC(=O)c3ccc(OC(C)C)cc3)c2n1`, the Potency result is “inactive”.

On to `Cc1ccc(C)c(Cn2c(CCCNC(=O)C3CCCCC3)nc3ccccc32)c1`, for which the Potency entry is “inactive”.

On to `Cc1ccccc1C(=O)Nc1nnc(S(=O)(=O)N(C)c2ccc(Cl)cc2)s1`, for which the Potency result was “inactive”.

For `CCOC(=O)Cn1c(=O)n(C2CCCCC2)c2nc(-c3cccc(OC)c3)nc(C(N)=O)c21`, the Potency entry was “inactive”.

For the compound `Cc1ccc(O)c(NC(=O)c2cc(-c3ccc(F)cc3)no2)c1`, the Potency result was “inactive”.

In the case of `O=C(NCCc1ccccc1)C(=O)NCC(c1ccco1)S(=O)(=O)c1ccccc1` (centres undefined), the Potency entry is “inactive”.

As to `CC(C)(C)C1CCc2c(sc(NC(=O)c3ccccc3F)c2C(=O)N2CCCCC2)C1` (centres undefined), the Potency entry is “inactive”.

Take `CCc1ccc(NC(=O)CCCc2nnc3n(CCCOC)c(=O)c4sccc4n23)cc1`: the Potency entry was “inactive”.

`CCc1ccc(-n2nc(C)c3c(C)cc(=O)n(CC(=O)Nc4ccc(F)cc4C)c32)cc1`: the Potency entry is “inactive”.

Take `CCN(CCCNC(=O)CSc1cc(=O)n(C)c2cc(Cl)ccc12)c1cccc(C)c1`: the Potency result was “inactive”.

For `COc1ccc(S(=O)(=O)NCC(c2ccc(N(C)C)cc2)N2CCc3ccccc32)cc1OC` (centres undefined), the Potency entry was “inactive”.

`COc1ccc(C2C(=O)N(C3CCCCC3)CC(=O)N2Cc2ccccc2Cl)cc1OC` (centres undefined): the Potency entry is “inactive”.

With `CCOc1ccc(N(C)S(=O)(=O)c2cc(-c3cnc(C)o3)ccc2OC)cc1`, the Potency entry was “inactive”.

`CC(=O)c1ccc(NC(=O)CSc2nc(-c3ccccc3F)nc3c2c(=O)n(C)c(=O)n3C)cc1`: the Potency entry was “inactive”.

In the case of `O=C(O)c1c(CNCc2cccc(F)c2)c2ccccc2n1Cc1ccccc1`, the Potency entry is “inactive”.

For the compound `CCOc1ccc(-c2cc3c(=O)n(CC(=O)NCc4ccc(OC)cc4)ccn3n2)cc1`, the Potency entry is “inactive”.

In the case of `CCOc1ccc(N(CC)S(=O)(=O)N2CCCC(C(=O)Nc3ccc(C(C)=O)cc3)C2)cc1` (centres undefined), the Potency result was “inactive”.

For the compound `COc1cccc(NC(=O)CCNS(=O)(=O)c2ccc3c(c2)oc(=O)n3C)c1`, the Potency entry was “inactive”.

In the case of `COC(=O)c1cc(NC(=O)CCc2c(C)nc3c4c(C)cc(C)nc4nn3c2C)cc(C(=O)OC)c1`, the Potency entry was “inactive”.

Consider `Cc1cccc(Nc2cc(C)nc(-n3nc(C)cc3C)n2)c1`, for which the Potency entry was “inactive”.

As to `Cc1c(C(=O)N2CCCC2)oc2c1-c1nn(CC(=O)NCc3ccc(OC(C)C)cc3)cc1CC2`, the Potency result was “inactive”.

For the compound `COc1ccc(-c2cn3c(n2)sc2cc(C(=O)Nc4ccc(F)cc4)ccc23)cc1`, the Potency entry was “inactive”.

Consider `COc1ccc(-c2cc(-c3ccc(F)cc3)nc3c2COc2ccccc2-3)cc1`, for which the Potency entry was “inactive”.

With `CCCCN(CC)C(=O)c1c[nH]c2ccc(S(=O)(=O)Nc3cccc(OC)c3)cc2c1=O`, the Potency entry was “inactive”.

For `CCOc1ccc(Nc2nc3c(S(=O)(=O)c4cccc(Cl)c4)nnn3c3ccsc23)cc1`, the Potency result is “inactive”.

In the case of `COc1cc(Cl)c(NC(=O)CC(C)S(=O)(=O)c2cc3c(cc2C)NC(=O)CO3)c(OC)c1` (centres undefined), the Potency entry is “inactive”.

On to `O=C(CCCCn1c(=O)c2ccccc2n(CC(=O)Nc2cccc(C(F)(F)F)c2)c1=O)NCc1ccc2c(c1)OCO2`, for which the Potency entry was “inactive”.
